According to PubChem BioAssay (Tox21):
Results filed as inconclusive are left out. Values without a mark were called inactive. Calls of active or inactive are those of the source. Calls come from the whole dose curve; as a rule, active = well fitted cell-killing curve with a large enough effect in the repeat runs; inconclusive = weak or mixed curves, or effect the other way; inactive = flat fitted curve, though single readings scatter.

Test: cAMP Responsive Elements (CRE) small molecule antagonists, cell-based qHTS assay: qHTS cell viability counter screen (AID 2060913); note: nearly all actives have a fitted effect of over 40% in size
Settings: CRE-bla HEK293T viability, CellTiter-Glo luminescence, 5 h; series mostly up to 92.4 µM; viability change, negative = cytotoxic: at the top concentration
Procedure, shortened: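 Steps: cells plated and held 18 hrs at 37 C/5% CO2; compounds and NKH477 (0.25 uM final) added; 3 hrs incubation; reporter substrate read; CellTiter-Glo added to measure cytotoxicity by luminescence.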
% is set by controls: 0 for no effect and ±100 for the full control effect.

SMILES | Potency | viability change, negative = cytotoxic
CN(C)CCOC(=O)COc1ccc(Cl)cc1 | inactive | –
CC(=O)/C=C/C=C1/C2CCC(C2)C1(C)C (stereo not given) | – | -1.71% [at 42.5 µM]
Cc1ccc(C(C)(C)O)cc1 | – | 0.52%
N#CCCOCCOCCC#N | – | -1.35%
O=C1Nc2ccccc2C1=O | – | -15.1%
[Ca+2] | – | -0.0249%
Cc1c[nH]c2ccccc12 | – | -1.53% [at 42.5 µM]
C=CCOC(=O)CCC1CCCCC1 | – | 2.84%
O=C1OC2(c3ccc(O)cc3Oc3cc(O)ccc32)c2ccc(N=C=S)cc21 | – | -0.472%
COCCOC | – | 8.45%
OC1C(O)C(O)C(O)C(O)C1O (stereo not given) | inactive | –
CCCC(C)c1ccccc1O (stereo not given) | – | -12.3%
C[Si](C)(CCCN)O[Si](C)(C)CCCN | – | -2.26%
Cc1[nH]c(=O)c(C#N)cc1-c1ccncc1 | inactive | –
Cc1c(F)cc2c(=O)c(C(=O)O)cn3c2c1CCC3C (stereo not given) | – | 0.94% [at 42.5 µM]
C=C1CC[C@H]2O[C@]2(C)CC[C@@H]2[C@@H]1CC2(C)C | – | 14%
COc1cc2c(cc1OC)-c1cc3ccc(OC)c(OC)c3c[n+]1CC2 | – | -7.49%
CCCCC(CC)CNCC(CC)CCCC (stereo not given) | – | 4.65%
COc1ccc(C(=O)CC(=O)c2ccc(C(C)(C)C)cc2)cc1 | inactive | –
CCCCC(O)/C=C(C)/C=C/C=C/C(=O)N1CCCC1=O (stereo not given) | – | 0.0221% [at 42.5 µM]

SMILES | Potency | viability change, negative = cytotoxic
CC(Oc1c(Cl)cccc1Cl)C1=NCCN1 (stereo not given) | – | 0.0926% [at 42.5 µM]
CCCCCOC(=O)CCC | – | 0.151%
COC(=O)c1sccc1S(N)(=O)=O | – | 0.114%
O=S(=O)(O)c1cc(O)c2ccc(Nc3ccccc3)cc2c1 | – | 3.94%
CC1=NN(c2cc(S(=O)(=O)O)ccc2Cl)C(=O)C1N=Nc1ccccc1 (stereo not given) | – | 7.5%
CC(CO)(CO)[N+](=O)[O-] | – | 6.81%
Cc1ccc(CCn2c3c(c4cc(Cl)ccc42)CN(C)CC3)cn1 | – | -0.931% [at 42.5 µM]
CCCCCC(C)O (stereo not given) | – | 0.563%
O=C(CS)OCCOC(=O)CS | – | -3.63%
Cc1cnc(C)c(C)n1 | – | 0.353%
c1cc(OCC2CO2)cc(OCC2CO2)c1 (stereo not given) | – | 2.04%
FC(F)(F)C(F)(F)C(F)(F)C(F)(F)C(F)(F)C(F)(F)C(F)(F)C(F)(F)Br | – | -0.556% [at 42.5 µM]
CCC=O | – | -0.747%
CC(C)(C)NSc1nc2ccccc2s1 | – | 0.107%
CCC(=O)CC(C)CC (stereo not given) | – | -1.01% [at 0.349 µM]
CC(C)CNCC(C)C | – | 5.82%
CCCCCCCC(=O)[O-].CCCCCCCC(=O)[O-].[Zn+2] | – | -3.82% [at 42.5 µM]
CC1OC1C1CCC2(C)OC2C1 (stereo not given) | – | 0.107%
C=C[C@H]1CN2CC[C@H]1C[C@@H]2[C@@H](O)c1ccnc2ccc(OC)cc12 | inactive | –
CC(=O)N1CCN(c2ccc(O)cc2)CC1 | – | 4.15% [at 42.5 µM]
